Where “and” joins values, the source holds several entries; their conditions need not be identical. Identical values can stand only once. In all, about 16,000 compounds went through this assay and about 5,100 (32%) were called active. Inconclusive results (about 25%) are left out. Calls follow the shape of the dose curve; as a rule, active = well fitted curve in the direction sought with a large enough effect; inconclusive = small, poorly fitted or top-dose-only effect, or effect the other way; inactive = no such curve, though single readings can be large or run the other way. The list shows a part of the results.
What follows are molecules tested against Cytochrome P450 3A4 (Homo sapiens) (UniProt P08684) (assay: Cytochrome panel assay with activity outcomes). Conditions: recombinant CYP, pro-luciferin dealkylation, luminescence, p450-cyp3a4; series mostly up to 57.1 µM.
Cytochrome P450 3A4 (Homo sapiens), sequence (P08684 whole entry, looked up): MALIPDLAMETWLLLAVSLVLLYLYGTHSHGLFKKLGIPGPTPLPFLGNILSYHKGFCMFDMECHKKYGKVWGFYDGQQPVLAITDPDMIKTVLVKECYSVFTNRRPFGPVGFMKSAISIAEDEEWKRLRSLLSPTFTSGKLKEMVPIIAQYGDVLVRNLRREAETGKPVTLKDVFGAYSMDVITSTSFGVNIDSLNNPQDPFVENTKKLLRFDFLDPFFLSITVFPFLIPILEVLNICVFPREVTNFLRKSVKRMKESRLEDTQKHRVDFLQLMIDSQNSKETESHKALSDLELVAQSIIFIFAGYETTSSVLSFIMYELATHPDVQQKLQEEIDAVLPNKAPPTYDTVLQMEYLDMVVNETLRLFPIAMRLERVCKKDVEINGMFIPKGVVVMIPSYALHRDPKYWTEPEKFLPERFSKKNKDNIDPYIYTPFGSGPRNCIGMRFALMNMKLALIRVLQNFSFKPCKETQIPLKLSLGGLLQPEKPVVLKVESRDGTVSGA
% is scaled to controls: 0 for no effect and ±100 for the full control effect.

AC50, inactive:
CCn1cc(C(=O)N/N=C(/C)c2ccc(F)cc2)c(=O)c2cc(F)c(N3CCCC3)cc21
O=C1O[C@H](CN2CCOCC2)CN1/N=C\c1ccc([N+](=O)[O-])o1
CN(C)c1nc2c(c(=O)[nH]c(=O)n2C)n1Cc1ccccc1Br
Cc1ccc2nc(NC(=O)CSc3nc4c(c(=O)n3C)SC(C)C4)sc2c1 (stereo unspecified)
CCNc1ncc2nc(-c3ccc(F)cc3)c(=O)n(C[C@H]3CCCO3)c2n1
COc1cc(C(=O)Nc2nc3ccc4nc(C)sc4c3s2)cc(OC)c1OC
CCOc1ccccc1NC(=O)CN1CCC(NC(=O)c2ccccc2)CC1
Cn1nc(-c2ccccc2)c(C(=O)Nc2ccc(Cl)cc2)c1Cl
O=C(c1cc(C(F)(F)F)cc(C(F)(F)F)c1)N1CCC2(CCN(Cc3ccccc3)CC2)CC1
COc1ccc(NC(=O)N2CC[C@@]3(CCCNC3)C2)cc1
CN(C)/C=C/C(=O)c1ccc(F)cc1
CN(C)c1ncc2nc(-c3ccccc3)c(=O)n(CCc3ccccc3)c2n1
CN(C)CCC=C1c2ccccc2CCc2ccccc21
Nc1nc2ncc(CNc3ccc(C(=O)N[C@@H](CCC(=O)O)C(=O)O)cc3)nc2c(=O)[nH]1
CCCSc1nc(C)cc(C)c1C(N)=O

AC50, active:
CO[C@@H]1COC(=O)C/C=C\[C@H](C)[C@@H](NS(=O)(=O)c2ccc(C)cc2)COC(=O)C/C=C\[C@@H]1C 3.98 µM and 3.16 µM
COc1cccc([C@@H]2Oc3ccc(OC)cc3/C(=N/OC[C@@H](O)COCc3ccco3)[C@@H]2O)c1 3.16 µM
COc1ccc(S(=O)(=O)N2CCCN(CC(=O)Nc3ccc(OC)c(Cl)c3)CC2)cc1 7.94 µM
CNc1ncncc1-c1ccccc1C(F)(F)F 0.794 µM
CC(C)C(=O)NCCn1ccc2ccccc21 12.6 µM
Cc1ccccc1C(C(=O)NC1CCCC1)N(C(=O)Cc1cccs1)c1ccc2c(c1)OCCO2 (stereo unspecified) 1 µM
O=C(OCn1nnc2ccccc2c1=O)c1cccnc1 8.91 µM
COc1ccc2[nH]cc(CCNc3ncncc3-c3ccccc3C)c2c1 0.316 µM
CN(Cc1ccco1)c1ncncc1-c1cccc(NS(C)(=O)=O)c1 0.794 µM
COc1cc(/C=N/NC(=O)c2cccnc2)ccc1OC(=O)c1ccco1 14.1 µM
COCCNc1nc(SCc2ccccc2)nc2sc3c(c12)CCC3 12.6 µM
Cc1ccc(CNC(=O)CCNS(=O)(=O)c2ccc3c(c2)c(=O)n(C)c(=O)n3C)cc1 1.78 µM
Cc1cccc(CNc2nc(-c3ccoc3)nc3ccccc23)c1 6.31 µM
C=CCn1c(SCC(=O)N2CCc3ccccc3C2)nc2ccccc2c1=O 2.51 µM
Cc1sc(NC(=O)C2CCCCC2)c(C#N)c1-c1ccccc1 8.91 µM
COc1ccc2[nH]cc(CCNc3ncncc3-c3ccccc3CN(C)C)c2c1 0.631 µM
NCCCCCCNS(=O)(=O)c1cccc2c(Cl)cccc12 3.98 µM and 2.51 µM
COCCNc1nc(-c2ccccc2Cl)nc2ccccc12 12.6 µM
NCCCCCCCCCCNS(=O)(=O)c1cccc2c(Cl)cccc12 2.51 µM
CCN(CC)c1ccc(N2C(=O)/C(=C/c3cccnc3)SC2=S)cc1 5.62 µM
O=S(=O)(NCCCCCCc1ccccc1)c1cccc2c(Cl)cccc12 2.51 µM
COc1cnc(-c2ccccn2)nc1Oc1ccc(Cl)c2ccccc12 14.1 µM
COc1ccc(OC)c(S(=O)(=O)N2CCC(C(=O)Nc3ccc(C)c(C)c3)CC2)c1 5.01 µM
COC(=O)N[C@H](c1ccccc1)[C@@]1(C)C[C@@H]1[C@@H](C)C(=O)Nc1ccc2ccccc2c1 0.2 µM
CO[C@H]1COC(=O)[C@H](C)NC(=O)C/C=C\[C@@H](C)[C@@H](NS(=O)(=O)c2ccc(C)cc2)COC(=O)[C@H](OCc2ccccc2)/C=C\[C@@H]1C 3.16 µM
COCCn1c(Cc2ccccc2)nnc1SCc1nc2ccccc2c(=O)[nH]1 3.16 µM

activity, negative = inhibition, inactive:
NC(=S)SCCC(=O)O -7.17% [at 11.4 µM]
C[C@H]1CN(CCO)CCN1c1ccccc1 14.2% [at 11.4 µM]
CO[C@@H]1COC(=O)[C@H](C)NC(=O)[C@@H](C)COC(=O)CCC[C@H]1C -21.6% [at 11.4 µM]
CC1(C)[C@@H]2CC[C@]1(C)[C@@H](OC(=O)CSC#N)C2 -20.6% [at 11.4 µM]
CC[C@H](C)[C@@H]1O[C@]2(CC[C@@H]1C)C[C@H]1C[C@H](CC=C(C)[C@@H](O[C@@H]3C[C@H](OC)[C@H](O[C@@H]4C[C@H](OC)[C@H](O)[C@H](C)O4)[C@H](C)O3)[C@@H](C)C=CC=C3CO[C@@H]4[C@@H](O)C(C)=C[C@@H](C(=O)O1)[C@]34O)O2 -24.7% [at 25.6 µM]
CCN1C(=O)[C@H]2[C@H]3[C@H](O)[C@H](O)C/C(=N/O[C@@H]4O[C@H](COC(C)=O)[C@@H](OC(C)=O)[C@H](OC(C)=O)[C@H]4OC(C)=O)[C@@H]3CC[C@@H]2C1=O -5.68% [at 11.4 µM]
O=C(Cc1ccccc1)NC(=S)Nc1cc(C(F)(F)F)ccc1Cl -7.93% [at 2.29 µM]
CN[C@@H]1[C@H](O[C@@H]2O[C@H](CO)[C@@H](N)[C@H](O)[C@@H]2O)O[C@H]2C[C@@H](N)[C@@H](O[C@H]3[C@@H](O)[C@H](O)[C@H](N)C[C@@H]3N)O[C@H]2[C@H]1O -2.1% [at 25.6 µM]
O=C(CCN1CCOCC1)Nc1ccc(F)cc1F -14.9% [at 11.4 µM]
C/C(CCN1CCCc2nc(C)c(C)cc21)=N\OC[C@@H](O)[C@@H]1O[C@@H]2OC(C)(C)O[C@@H]2[C@H]1O -10.8% [at 11.4 µM]
O=S1(=O)N[C@H]2CC[C@@H]3NS(=O)(=O)N[C@H]4CC[C@H](N1)N4S(=O)(=O)N23 5.02% [at 11.4 µM]
CC(=O)N(O)CCCCCNC(=O)CCC(=O)N(O)CCCCCNC(=O)CCC(=O)N(O)CCCCCN -17.3% [at 25.6 µM]
N[C@@H](Cc1[nH]nc2ccccc12)C(=O)O -7.68% [at 11.4 µM]
COCCCNC(=O)C(=O)N/N=C/c1ccc(OCC(=O)Nc2cccc(Cl)c2C)c(OC)c1 7.9% [at 2.29 µM]
C[C@@H](N)[C@@H](C)Cc1ccccc1 -8.05% [at 11.4 µM]
CCn1c(C)c(C)c2cc(C(=O)Nc3cccc(Cl)c3)ccc21 10.3% [at 2.29 µM]
Cc1ccc([C@@]2(C)CC/C(=N/N=C3\CC[C@](C)(c4ccc(C)c(C)c4)c4cc(C)c(C)cc43)c3cc(C)c(C)cc32)cc1C -0.566% [at 11.4 µM]
O=[N+]([O-])c1ccc([C@@H](Nc2ccccc2)c2ccc3cccnc3c2O)cc1 -23.7% [at 11.4 µM]
COc1ccc(CSC2=C(C#N)C(=O)NC3(CCCCC3)S2)cc1 -12.2% [at 11.4 µM]
Cc1ncc(COP(=O)(O)O)c(C)c1O -9.44% [at 11.4 µM]
Cc1cc2nc([C@H](C)C(=O)c3ccc(Cl)cc3)c(=O)[nH]c2cc1C -25.9% [at 11.4 µM]
Clc1cc2c(c(CSC3=NCN(CC4CC4)CN3)c1)OCOC2 -21.4% [at 11.4 µM]
N#CC1(Nc2ccc(-c3ccc(NC4(C#N)CCCC4)cc3)cc2)CCCC1 -20.9% [at 11.4 µM]
COc1ccccc1OCc1ccc(C(=O)N(C)C)o1 4.32% [at 2.29 µM]
COc1ccc(/C=N/NC(=O)c2cccc([N+](=O)[O-])c2)cc1OS(=O)(=O)c1ccc(C)cc1 -20.3% [at 2.29 µM]
COc1cccc2c1C(=O)c1c(O)c3c(c(O)c1C2=O)C[C@@](O)(C(=O)CO)C[C@H]3O[C@H]1C[C@@H](N)[C@H](O)[C@@H](C)O1.[W] -15.2% [at 11.4 µM]
CO[C@]1(NC(=O)[C@H](C(=O)O)c2ccc(O)cc2)C(=O)N2C(C(=O)O)=C(CSc3nnnn3C)CO[C@H]21 5.89% [at 25.6 µM]
CCOc1ccccc1Nc1ccc(N)cc1S(=O)(=O)O -9.59% [at 11.4 µM]
O=C(COc1ccccc1C(=O)N/N=C\c1ccc(O)c(O)c1)N/N=C/c1ccc(O)c(O)c1 12.4% [at 2.29 µM]
C[C@]12CC[C@H]3c4ccc(O)cc4CC[C@@H]3[C@H]1C/C(=N/O)[C@H]2O -4.59% [at 11.4 µM]
Cn1c(C[C@@H](O)c2nc3ccccc3n2C)nc2ccccc21 -14.4% [at 11.4 µM]
CCc1c(O)nc(SCC(=O)NC(C)(C)C)n(-c2ccccc2)c1=O -1.41% [at 2.29 µM]
O=[N+]([O-])c1cccc(-c2nc(-c3ccccc3)c(-c3cccs3)[nH]2)c1 -13.1% [at 2.29 µM]
CC(C)C(=O)Cc1ccc2ccccc2n1 -6.02% [at 11.4 µM]
NCC(=O)Nc1ccc(Cl)cc1C(=O)c1ccc[nH]1 -21.6% [at 11.4 µM]

Reference: PubChem BioAssay AID1851 (National Center for Advancing Translational Sciences (NCATS), 2009)
